# Results as given in PubChem BioAssay (NCATS).
# Inconclusive results are not listed. A call without a number means that no potency is given here. Calls of active or inactive are those of the source. Unless noted, calls come from the whole dose curve.
# What was measured:
# [1] = qHTS profiling of the MIPE4 collection as inhibitors of Plasmodium falciparum (3D7) proliferation (AID 743344; call rule not given here); settings: P. falciparum 3D7 in erythrocytes, SYBR Green DNA fluorescence, 72 h; at 28.5 µM unless noted
# Summary of the method: (§1)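 Parasite DNA was quantified by SYBR Green I fluorescence (ex 485, em 535 nm) after overnight lysis in saponin/Triton buffer at room temperature. Cultures at 0.3% parasitemia and 2.5% hematocrit were first exposed to compound for 72 h at 37 C; signals were normalised to artemisinin (0.29 uM) and vehicle wells.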
# [2] = qHTS profiling of the MIPE4 collection as inhibitors of Plasmodium falciparum (HB3) proliferation (AID 743347; call rule not given here); settings: P. falciparum HB3 in erythrocytes, SYBR Green DNA, 72 h; at 28.5 µM unless noted
# Summary of the method: as §1
# [3] = qHTS for Inhibitors of the Functional Ribonucleoprotein Complex (vRNP) of Lassa (LASV) Arenavirus: LASV Primary Screen - GLuc reporter signal (AID 1347082; calls by dose curve; tested in HEK293 reporter line; note: nearly all actives have a fitted effect of over 60% in size; note: potency is the fitted concentration of half-maximal effect)
# [4] = qHTS for Inhibitors of the Functional Ribonucleoprotein Complex (vRNP) of Lassa (LASV) Arenavirus: Viability assay - alamar blue signal for LASV Primary Screen (AID 1347083; calls by dose curve; tested in HEK293 reporter line; note: nearly all actives have a fitted effect of over 80% in size; note: potency is the fitted concentration of half-maximal effect)
# [5] = qHTS for Inhibitors of the Functional Ribonucleoprotein Complex (vRNP) of Lymphocytic Choriomeningitis Arenaviruses (LCMV): Viability assay - alamar blue signal for LCMV Primary Screen (AID 1347085; calls by dose curve; tested in HEK293 reporter line; note: nearly all actives have a fitted effect of over 80% in size; note: potency is the fitted concentration of half-maximal effect)
# [6] = target: Nucleoprotein (Lymphocytic choriomeningitis virus (strain Armstrong)) (UniProt P09992); experiment: qHTS for Inhibitors of the Functional Ribonucleoprotein Complex (vRNP) of Lymphocytic Choriomeningitis Arenaviruses (LCMV): LCMV Primary Screen - GLuc reporter signal (AID 1347086); note: nearly all actives have a fitted effect of over 70% in size; note: potency is the fitted concentration of half-maximal effect
# [7] = Confirmatory qHTS to identify inhibitors of SARS-CoV-2 cell entry (AID 1645844); note: potency is the fitted concentration of half-maximal effect; nearly all actives have a fitted effect of over 45% in size
# Summary of the method: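 HEK293-ACE2, overnight seeding; cpd 1 h, 37C/5% CO2; + SARS-CoV-2-S MLV PP (Wuhan-Hu-1, ΔC19); 48 h; Bright-Glo luminescence. Data normalised to S PP and bald PP wells.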
# [8] = Cytotoxicity counterscreen for inhibitors of SARS-CoV-2 cell entry (AID 1645845); note: nearly all actives have a fitted effect of over 50% in size
# Summary of the method: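 Counterscreen run in the same HEK293-ACE2 line as the pseudotyped-particle entry assay, without particles. Viability after 48 h at 37 C was read as ATP luminescence, scaled between cell-containing and cell-free wells.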
# [9] = Primary qHTS to identify inhibitors of SARS-CoV-2 cell entry (AID 1645846); settings: activity change, negative = inhibition: at 57.1 µM (top of the series) unless noted; note: nearly all actives have a fitted effect of over 45% in size
# Summary of the method: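 HEK293 cells stably expressing human ACE2, pre-treated 1 h with compound, then infected with MLV particles pseudotyped with Wuhan-Hu-1 spike (C-terminal 19-aa truncation). Luciferase luminescence after 48 h at 37 °C, normalised to spike PP and bald PP.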
# [10] = VSVG counterscreen qHTS to identify inhibitors of SARS-CoV-2 cell entry (AID 1645847); note: potency is the fitted concentration of half-maximal effect; nearly all actives have a fitted effect of over 65% in size
# Summary of the method: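 HEK293-ACE2 cells (Expi293F, human ACE2) pretreated 1 h with compound, then infected with MLV-based VSV-G pseudotyped particles for 48 h at 37 C; luciferase luminescence normalized to VSV-G PP and bald PP wells.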
# [11] = AP1 Signaling Pathway (AID 357; active = well fitted curve in either direction with a large enough effect, not every such curve was filed as active;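 note: ME-180 reporter cells stimulated with EGF at its EC50 level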)
# Summary of the method: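 Titration-series screen for positive or negative modulators of EC50 EGF-induced signaling in ME-180 cells carrying an AP-1-driven beta-lactamase reporter. After 5 hours at 37 degrees Celsius, CCF4 460nm/530nm emission ratio gave %Activity; AC50 values derived.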
# [12] = target: Cytochrome P450 1A2 (Homo sapiens) (UniProt P05177); experiment: p450-cyp1a2 (AID 410); note: potency is the fitted concentration of half-maximal effect
# Summary of the method: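 Read-out is luminescence from luciferin produced by CYP1A2 demethylation of Luciferin-ME (100uM, at Km). Detection reagent stopped the 60 min NADPH-dependent reaction; signals were normalized to 57 uM furafylline.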
# [13] = Stat Signaling Pathway (AID 446; active = well fitted curve in either direction with a large enough effect, not every such curve was filed as active;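 note: ME-180 cervical cancer cells given 40 pM IL-6 alongside compound; SIE-controlled beta-lactamase reporter measured as 460/530 nm FRET emission ratio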)
# Summary of the method: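 Overnight-plated ME-180 cells bearing a STAT Inducible Element beta-lactamase reporter; 5 h co-exposure to compound and 40 pM IL-6; values normalized to 300 pM IL-6 and 125 nM JAK inhibitor controls.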
# [14] = target: Glucocorticoid receptor (Homo sapiens) (UniProt P04150); experiment: GR-GFP Redistribution (AID 450;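 active = compounds whose dose series gives a full or clear partial fitted curve of increased nuclear translocation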; note: potency is the fitted concentration of half-maximal effect); settings: U2OS GR-GFP nuclear translocation, laser cytometry, 2 h
# [15] = target: Glucocorticoid receptor (Homo sapiens) (UniProt P04150); experiment: GR-EFC Redistribution (AID 451); settings: CHO-K1 GR-EFC translocation, beta-gal luminescence, 2 h; note: potency is the fitted concentration of half-maximal effect
# Summary of the method: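 CHO-K1 cells expressing nuclear EA and GR-ED fragments of b-gal; compounds titrated up to 46 uM final, 2 h at 37 C. GR nuclear translocation read as complemented b-gal luminescence after 1 h RT detection.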
# [16] = target: Mitogen-activated protein kinase 10 (Mus musculus) (UniProt Q61831); experiment: JNK3 AlphaScreen Assay (AID 530; active = well fitted curve in either direction with a large enough effect, not every such curve was filed as active;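 note: kinase came from lysate of stimulated human HepG2 cells; signal reports phosphorylation of biotinylated GST-cJun 1-79 at Ser73 with 10 µM ATP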)
# Summary of the method: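 HepG2 lysate (IL-1b/TNFa pre-activated) + biotin-GST-cJun 1-79 + anti-pSer73 cJun; cpd titration, 15 min RT; ATP 10 uM start; Tris pH 7.6, MgCl2, DTT, vanadate; beads in EDTA buffer; AlphaScreen.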
# [17] = target: 3',5'-cyclic-AMP phosphodiesterase 4B (Homo sapiens) (UniProt Q07343); experiment: qHTS Assay for Inhibitors of PDE-IV (AID 607; active = well fitted activation curve with a large enough effect in the main read-out, with a control signal flat, not every such curve was filed as active)
# Summary of the method: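 Live HEK293 cells with a modified cyclic nucleotide-gated (CNG) channel report intracellular cAMP via membrane-potential dye fluorescence (ex 535/em 590 nm). Endogenous PDE-IV was targeted. Compounds were tested at up to 22.9 uM final; RO 20-1724 100 uM served as control.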
# [18] = target: Cytochrome P450 2C9 (Homo sapiens) (UniProt P11712); experiment: qHTS Assay for Inhibitors and Substrates of Cytochrome P450 2C9 (AID 883; active = well fitted curve in the direction sought with a large enough effect; an effect the other way counts as inactive or inconclusive; note: nearly all actives have a fitted effect of over 60% in size)
# Summary of the method: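 Human CYP2C9 (10nM) with Luciferin-H at 100uM (its KM) in 25mM KPO4; compound preincubated 10 min at 37C, then NADPH regeneration for 60 min at 37C. Luciferin read by luminescence after detection reagent; normalized to 57uM sulphaphenazole as full inhibition.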
# [19] = target: Cytochrome P450 2D6 (Homo sapiens) (UniProt P10635); experiment: qHTS Assay for Inhibitors and Substrates of Cytochrome P450 2D6 (AID 891; active = well fitted curve in the direction sought with a large enough effect; an effect the other way counts as inactive or inconclusive; note: potency is the fitted concentration of half-maximal effect; nearly all actives have a fitted effect of over 60% in size)
# Summary of the method: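 Luminescent read-out of luciferin formed by 5 nM human CYP2D6 demethylating 30 uM Luciferin-ME EGE (Km level) over 60 min at room temperature after NADPH regeneration addition. Data normalized to full inhibition by 1.43 uM quinidine.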
# [20] = target: Cytochrome P450 2C19 (Homo sapiens) (UniProt P33261); experiment: qHTS Assay for Inhibitors and Substrates of Cytochrome P450 2C19 (AID 899; active = well fitted curve in the direction sought with a large enough effect; an effect the other way counts as inactive or inconclusive; note: nearly all actives have a fitted effect of over 60% in size)
# Summary of the method: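 5 nM human CYP2C19 with 10uM Luciferin-H EGE (at KM) in 50mM KPO4, compound preincubated 10 min at 37C, then NADPH regeneration for 60 min at 37C. Luciferin read by luminescence after detection reagent; normalized to 57uM ketoconazole as full inhibition.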
# [21] = Primary qHTS for small molecule stabilizers of the endoplasmic reticulum resident proteome: Secreted ER Calcium Modulated Protein (SERCaMP) assay (AID 1508630; active = well fitted curve in the direction sought with a large enough effect; an effect the other way counts as inactive or inconclusive)
# Summary of the method: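 The SH-SY5Y reporter protocol was run at 3 concentrations up to 38.3 uM (primary) or 11 concentrations (follow-up): 16 h compound, 100 nM thapsigargin for 4 h, then extracellular luciferase luminescence.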
# [22] = Confirmation and Secondary Assay for Modulators of Hemoglobin Beta Chain Splicing at IVS2 654 locus (AID 910; active = well fitted curve in the direction sought with a large enough effect; an effect the other way counts as inactive or inconclusive;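 note: HeLa cells stably carrying EGFP split by mutant beta-globin IVS2-654 intron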)
# Summary of the method: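 HeLa cells stably expressing EGFP interrupted by β-globin IVS2-654 intron, seeded overnight in Opti-MEM/2% FCS, then treated 2 days at 37 °C. Restored splicing read as total peak GFP intensity per well by laser scanning cytometry (488 nm excitation, 500–520 nm emission); 500 nM antisense PNA as control.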
# [23] = Confirmation and Secondary Assay for Modulators of Hemoglobin Beta Chain Splicing at IVS2 705 locus (AID 930; active = well fitted curve in the direction sought with a large enough effect; an effect the other way counts as inactive or inconclusive;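 note: HeLa cells stably expressing the EGFP-705 splicing reporter; GFP fluorescence per well restored by corrected splicing of the IVS2-705 intron in EGFP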)
# Summary of the method: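 Stable HeLa line with EGFP disrupted by mutant beta-globin intron 2 (705). Overnight attachment, then 2 days of compound at 37C, 5% CO2. Signal: peak GFP intensity summed over objects 5-250 µm.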
# [24] = qHTS Assay for Lipid Storage Modulators (AID 1519); settings: Drosophila S3 cells, BODIPY lipid droplet/cell ratio, laser cytometry, cells loaded with oleic acid; for activity change, negative = inhibition: at 57.5 µM (top of the series)
# Summary of the method: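 Cells seeded at 5,000 per well were treated with compounds over a concentration series and loaded with oleic acid (400 uM, as added). Lipid droplet fluorescence (488 nm excitation, 500-530 nm channel) was read by laser-scanning cytometry and normalized to 20 uM Triacsin C.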
# [25] = target: Ubiquitin carboxyl-terminal hydrolase 1 (Homo sapiens) (UniProt O94782); experiment: Inhibitors of USP1/UAF1: Pilot qHTS (AID 504865; active = well fitted curve in the direction sought with a large enough effect; an effect the other way counts as inactive or inconclusive; note: nearly all actives have a fitted effect of over 35% in size; note: potency is the fitted concentration of half-maximal effect;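 for activity change, negative = inhibition: rhodamine fluorescence freed from ubiquitin-rhodamine substrate followed over time; top concentration of the series differs between compounds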)
# Summary of the method: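 USP1/UAF1 complex at 1 nM preincubated 15 min at room temperature with compound, then Ub-Rho substrate added at 150 nM final. Fluorescence (480/540 nm) read kinetically in 50 mM HEPES pH 7.8, 0.5 mM EDTA, 1 mM TCEP, 0.1 mg/ml BSA, 0.01% Tween-20.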
# [26] = target: Cytochrome P450 3A4 (Homo sapiens) (UniProt P08684); experiment: qHTS Assay for Inhibitors and Substrates of Cytochrome P450 3A4 (AID 884; active = well fitted curve in the direction sought with a large enough effect; an effect the other way counts as inactive or inconclusive; note: nearly all actives have a fitted effect of over 50% in size)
# Summary of the method: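 Luminescent readout of luciferin produced by CYP3A4 (20 nM) dealkylation of Luciferin-PPXE, 25 uM (its KM). NADPH-driven reaction ran 60 min at RT after 10 min compound preincubation; data scaled to 57 uM ketoconazole as 100% inhibition.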
# [27] = target: DNA dC->dU-editing enzyme APOBEC-3G (Homo sapiens) (UniProt Q9HC16); experiment: qHTS for inhibitors of Vif-A3G interactions: Validation (AID 588379; active = well fitted curve in the direction sought with a large enough effect; an effect the other way counts as inactive or inconclusive)
# Summary of the method: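 Yellow fluorescence (Ex 488, Em 500-530) of Vif-coexpressing HeLa A3G-eYFP cells, scanned by Acumen cytometer, reports blocked A3G degradation. Cells plated at 700/well overnight at 37 deg C before compound addition, then a further overnight compound incubation at 37 deg C.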
# [28] = measured here: cell count channel max response
# [29] = measured here: lipid channel max response
# Sequence of Nucleoprotein (Lymphocytic choriomeningitis virus (strain Armstrong)) (P09992 whole entry, looked up): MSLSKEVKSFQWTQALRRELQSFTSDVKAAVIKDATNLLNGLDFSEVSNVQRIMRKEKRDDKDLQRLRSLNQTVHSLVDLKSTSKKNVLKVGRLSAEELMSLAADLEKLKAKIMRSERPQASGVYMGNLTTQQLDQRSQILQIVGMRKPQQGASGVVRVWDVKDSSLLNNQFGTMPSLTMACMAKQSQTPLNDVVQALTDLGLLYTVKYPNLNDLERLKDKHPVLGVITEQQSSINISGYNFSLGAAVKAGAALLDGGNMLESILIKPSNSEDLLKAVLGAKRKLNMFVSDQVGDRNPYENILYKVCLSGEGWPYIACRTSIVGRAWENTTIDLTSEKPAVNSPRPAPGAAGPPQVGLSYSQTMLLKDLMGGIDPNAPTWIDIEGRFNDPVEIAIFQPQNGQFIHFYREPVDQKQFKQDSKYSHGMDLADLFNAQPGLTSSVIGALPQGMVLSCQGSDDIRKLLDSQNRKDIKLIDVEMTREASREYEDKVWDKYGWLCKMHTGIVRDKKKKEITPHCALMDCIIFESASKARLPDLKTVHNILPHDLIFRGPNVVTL
# Sequence of Glucocorticoid receptor (Homo sapiens) (P04150 whole entry, looked up, the tested form may be a part): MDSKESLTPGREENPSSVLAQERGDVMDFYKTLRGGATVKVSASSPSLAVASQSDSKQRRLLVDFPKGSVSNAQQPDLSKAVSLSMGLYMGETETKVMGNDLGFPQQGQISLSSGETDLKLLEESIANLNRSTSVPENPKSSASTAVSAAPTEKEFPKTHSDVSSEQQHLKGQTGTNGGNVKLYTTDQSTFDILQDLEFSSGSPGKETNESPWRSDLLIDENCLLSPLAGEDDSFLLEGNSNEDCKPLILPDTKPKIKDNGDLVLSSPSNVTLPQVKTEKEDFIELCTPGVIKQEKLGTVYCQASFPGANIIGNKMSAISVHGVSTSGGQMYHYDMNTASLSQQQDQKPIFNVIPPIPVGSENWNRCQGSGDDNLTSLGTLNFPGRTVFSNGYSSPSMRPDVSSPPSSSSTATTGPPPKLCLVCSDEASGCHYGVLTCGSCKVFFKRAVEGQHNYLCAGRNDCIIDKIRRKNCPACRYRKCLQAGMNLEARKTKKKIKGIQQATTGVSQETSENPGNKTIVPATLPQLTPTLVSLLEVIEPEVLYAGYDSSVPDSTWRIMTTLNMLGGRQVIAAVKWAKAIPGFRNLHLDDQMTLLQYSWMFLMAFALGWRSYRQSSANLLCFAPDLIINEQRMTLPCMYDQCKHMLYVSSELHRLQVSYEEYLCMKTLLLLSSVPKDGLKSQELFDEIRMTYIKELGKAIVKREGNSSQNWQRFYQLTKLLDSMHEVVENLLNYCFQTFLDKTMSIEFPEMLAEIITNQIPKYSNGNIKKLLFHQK
# Sequence of Ubiquitin carboxyl-terminal hydrolase 1 (Homo sapiens) (O94782 whole entry, looked up): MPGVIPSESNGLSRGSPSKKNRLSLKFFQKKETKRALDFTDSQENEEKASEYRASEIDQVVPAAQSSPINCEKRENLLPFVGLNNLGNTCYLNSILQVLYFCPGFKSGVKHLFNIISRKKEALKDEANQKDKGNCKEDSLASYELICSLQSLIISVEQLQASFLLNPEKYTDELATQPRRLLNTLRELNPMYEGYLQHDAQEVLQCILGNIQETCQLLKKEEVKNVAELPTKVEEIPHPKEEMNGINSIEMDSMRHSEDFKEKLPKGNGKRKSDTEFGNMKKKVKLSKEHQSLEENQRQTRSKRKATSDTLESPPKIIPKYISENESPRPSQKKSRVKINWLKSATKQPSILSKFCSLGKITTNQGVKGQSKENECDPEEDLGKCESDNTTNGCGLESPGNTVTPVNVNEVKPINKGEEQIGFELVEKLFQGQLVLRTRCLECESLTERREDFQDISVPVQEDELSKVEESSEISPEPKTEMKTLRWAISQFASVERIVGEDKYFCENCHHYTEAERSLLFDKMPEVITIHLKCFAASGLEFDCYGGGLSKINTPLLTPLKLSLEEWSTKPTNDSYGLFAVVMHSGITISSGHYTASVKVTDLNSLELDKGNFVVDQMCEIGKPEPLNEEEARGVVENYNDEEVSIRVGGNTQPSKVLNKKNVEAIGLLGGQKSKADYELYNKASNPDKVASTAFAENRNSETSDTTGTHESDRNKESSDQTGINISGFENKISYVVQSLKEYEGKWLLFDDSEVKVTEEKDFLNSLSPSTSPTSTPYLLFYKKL
# Sequence of Cytochrome P450 2D6 (Homo sapiens) (P10635 whole entry, looked up): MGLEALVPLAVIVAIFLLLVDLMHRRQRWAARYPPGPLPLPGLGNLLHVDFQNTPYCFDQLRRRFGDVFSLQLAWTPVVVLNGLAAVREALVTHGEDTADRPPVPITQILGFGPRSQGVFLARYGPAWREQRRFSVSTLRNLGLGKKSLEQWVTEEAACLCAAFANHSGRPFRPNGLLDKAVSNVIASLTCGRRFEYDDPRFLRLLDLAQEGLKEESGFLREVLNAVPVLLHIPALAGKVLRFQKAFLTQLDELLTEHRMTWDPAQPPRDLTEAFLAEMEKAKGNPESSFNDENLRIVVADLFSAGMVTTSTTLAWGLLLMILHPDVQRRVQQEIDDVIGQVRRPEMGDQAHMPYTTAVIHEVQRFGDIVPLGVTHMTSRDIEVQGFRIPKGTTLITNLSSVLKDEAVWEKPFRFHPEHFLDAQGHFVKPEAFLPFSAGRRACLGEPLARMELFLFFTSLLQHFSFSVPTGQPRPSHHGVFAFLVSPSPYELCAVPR
# Sequence of Cytochrome P450 2C9 (Homo sapiens) (P11712 whole entry, looked up): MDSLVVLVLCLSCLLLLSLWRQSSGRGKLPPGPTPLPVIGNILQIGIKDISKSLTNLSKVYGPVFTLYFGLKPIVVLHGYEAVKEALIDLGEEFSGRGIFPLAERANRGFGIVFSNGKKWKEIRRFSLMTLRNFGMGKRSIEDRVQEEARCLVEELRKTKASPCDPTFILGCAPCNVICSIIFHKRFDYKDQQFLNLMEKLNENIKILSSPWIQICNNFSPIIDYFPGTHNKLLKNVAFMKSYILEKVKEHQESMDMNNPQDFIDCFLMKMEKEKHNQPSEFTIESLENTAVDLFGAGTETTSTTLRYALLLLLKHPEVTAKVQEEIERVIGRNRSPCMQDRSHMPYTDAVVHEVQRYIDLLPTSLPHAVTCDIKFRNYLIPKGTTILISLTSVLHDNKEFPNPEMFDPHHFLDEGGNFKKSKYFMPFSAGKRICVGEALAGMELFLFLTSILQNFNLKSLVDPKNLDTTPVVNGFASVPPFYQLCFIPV
# Sequence of 3',5'-cyclic-AMP phosphodiesterase 4B (Homo sapiens) (Q07343 whole entry, looked up): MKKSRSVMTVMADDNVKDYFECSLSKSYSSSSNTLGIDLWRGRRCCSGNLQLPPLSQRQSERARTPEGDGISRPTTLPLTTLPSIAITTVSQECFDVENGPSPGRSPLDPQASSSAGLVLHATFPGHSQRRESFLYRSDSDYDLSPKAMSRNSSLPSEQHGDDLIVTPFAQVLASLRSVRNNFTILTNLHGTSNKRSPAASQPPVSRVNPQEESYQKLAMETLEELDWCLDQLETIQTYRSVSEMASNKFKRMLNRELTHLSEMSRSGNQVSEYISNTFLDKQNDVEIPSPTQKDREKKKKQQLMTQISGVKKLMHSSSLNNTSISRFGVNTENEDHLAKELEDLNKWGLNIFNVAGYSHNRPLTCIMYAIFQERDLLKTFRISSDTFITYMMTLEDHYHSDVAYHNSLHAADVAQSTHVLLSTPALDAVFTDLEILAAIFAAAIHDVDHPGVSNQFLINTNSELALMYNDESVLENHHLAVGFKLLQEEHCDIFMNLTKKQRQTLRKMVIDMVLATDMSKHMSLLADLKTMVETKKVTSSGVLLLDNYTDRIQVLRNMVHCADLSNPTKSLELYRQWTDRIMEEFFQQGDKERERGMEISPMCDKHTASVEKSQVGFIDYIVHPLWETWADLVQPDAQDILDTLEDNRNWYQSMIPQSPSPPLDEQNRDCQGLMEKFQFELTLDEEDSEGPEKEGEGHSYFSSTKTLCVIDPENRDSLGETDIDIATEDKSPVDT
# Sequence of Cytochrome P450 2C19 (Homo sapiens) (P33261 whole entry, looked up): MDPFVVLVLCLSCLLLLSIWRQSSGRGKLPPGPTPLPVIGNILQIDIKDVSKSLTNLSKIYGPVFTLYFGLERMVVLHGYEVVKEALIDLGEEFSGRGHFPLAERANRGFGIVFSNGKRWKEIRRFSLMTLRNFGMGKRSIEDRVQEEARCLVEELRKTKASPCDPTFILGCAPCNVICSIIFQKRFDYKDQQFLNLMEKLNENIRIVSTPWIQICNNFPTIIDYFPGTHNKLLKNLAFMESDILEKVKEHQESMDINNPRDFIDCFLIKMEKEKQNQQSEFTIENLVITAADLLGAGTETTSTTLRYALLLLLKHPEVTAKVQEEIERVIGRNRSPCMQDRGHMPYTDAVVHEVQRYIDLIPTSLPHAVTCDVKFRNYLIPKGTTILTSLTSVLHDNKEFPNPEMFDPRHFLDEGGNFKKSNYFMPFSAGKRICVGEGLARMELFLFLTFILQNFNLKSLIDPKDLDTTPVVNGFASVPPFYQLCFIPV
# Sequence of Cytochrome P450 3A4 (Homo sapiens) (P08684 whole entry, looked up): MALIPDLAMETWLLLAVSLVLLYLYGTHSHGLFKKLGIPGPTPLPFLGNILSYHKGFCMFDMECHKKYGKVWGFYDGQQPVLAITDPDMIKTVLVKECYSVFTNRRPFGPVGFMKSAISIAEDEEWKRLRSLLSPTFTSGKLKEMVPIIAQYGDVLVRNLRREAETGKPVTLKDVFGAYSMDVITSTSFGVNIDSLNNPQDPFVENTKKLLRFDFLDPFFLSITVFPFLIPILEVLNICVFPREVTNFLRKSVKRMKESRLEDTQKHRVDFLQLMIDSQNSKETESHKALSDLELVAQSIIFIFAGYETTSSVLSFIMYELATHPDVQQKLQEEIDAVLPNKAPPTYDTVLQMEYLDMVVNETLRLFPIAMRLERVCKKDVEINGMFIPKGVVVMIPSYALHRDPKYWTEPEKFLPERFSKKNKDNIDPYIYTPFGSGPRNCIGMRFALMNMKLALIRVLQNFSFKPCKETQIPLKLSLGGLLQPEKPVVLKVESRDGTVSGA
smiles,measurement,setting,value
C[N+](C)([O-])CCNc1ccc(NCC[N+](C)(C)[O-])c2c1C(=O)c1c(O)ccc(O)c1C2=O,"parasite growth, % of DMSO control",[1],49%
same,"growth, % of control",[2],60.6%
same,Potency,[3],inactive
same,Potency,[4],inactive
same,Potency,[5],inactive
same,Potency,[6],inactive
same,Potency,[7],19.2 µM (active)
same,Potency,[8],inactive
same,"activity change, negative = inhibition",[9],-13.5%
same,Potency,[10],10.8 µM (active)
CC1=C[C@@H]2c3cccc4[nH]cc(c34)C[C@H]2N(C)C1,outcome,[11],inactive
same,Potency,[12],3.16 µM (active)
same,outcome,[13],inactive
same,Potency,[14],> 46 µM (inactive)
same,Potency,[15],> 46 µM (inactive)
same,outcome,[16],inactive
same,Potency,[17],inactive
same,Potency,[18],inactive
same,Potency,[19],2 µM (active)
same,Potency,[20],inactive
same,Potency,[3],inactive
same,Potency,[4],inactive
same,Potency,[5],inactive
same,Potency,[6],inactive
same,Potency,[21],inactive
O=C(O)c1cc(O)c2c(c1)C(=O)c1cccc(O)c1C2=O,Potency,[3],inactive
same,Potency,[4],inactive
same,Potency,[5],inactive
same,Potency,[6],inactive
same,Potency,[8],inactive
CC(C)(C)OC(=O)CN(Cc1ccc(Cl)cc1)Cc1ccc([N+](=O)[O-])s1,Potency,[3],inactive
same,Potency,[4],inactive
same,Potency,[5],inactive
same,Potency,[6],inactive
same,Potency,[8],inactive
CN1CC(CO)=C[C@H]2c3cccc4[nH]cc(c34)C[C@H]21,Potency,[22],inactive
same,outcome,[23],inactive
same,"activity change, negative = inhibition",[24],6.54% (inactive)
same,max response,[24]; [28],8.91%
same,max response,[24]; [29],13%
same,Potency,[25],50.1 µM (active)
same,Potency,[3],inactive
same,Potency,[4],inactive
same,Potency,[5],inactive
same,Potency,[6],inactive
CNC(=O)c1nn(C)c2c1C(C)(C)Cc1cnc(Nc3ccc(N4CCN(C)CC4)cc3)nc1-2,Potency,[3],3.43 µM (active)
same,Potency,[4],1.09 µM (active)
same,Potency,[5],3.85 µM (active)
same,Potency,[6],3.06 µM (active)
same,Potency,[7],3.04 µM (active)
same,Potency,[10],4.82 µM (active)
CC(C)C[C@@H](N)[C@H](O)C(=O)N[C@H](C(=O)N[C@H](C(=O)N[C@@H](CC(=O)O)C(=O)O)C(C)C)C(C)C,Potency,[3],inactive
same,Potency,[4],inactive
same,Potency,[5],inactive
same,Potency,[6],inactive
same,Potency,[8],inactive
CCn1cc(-c2ccnc3[nH]c(-c4cccc(CN(C)C)c4)cc23)c(-c2ccc(NC(=O)N(C)C)cc2)n1,Potency,[3],13.7 µM (active)
same,Potency,[4],4.85 µM (active)
same,Potency,[5],2.43 µM (active)
same,Potency,[6],3.43 µM (active)
same,Potency,[8],inactive
O=C(O)CF,Potency,[26],inactive
same,Potency,[22],inactive
same,outcome,[23],inactive
same,"activity change, negative = inhibition",[24],3.91% (inactive)
same,max response,[24]; [28],8.93%
same,max response,[24]; [29],13%
same,Potency,[3],inactive
same,Potency,[4],inactive
same,Potency,[5],inactive
same,Potency,[6],inactive
CCC1CN2CCC1CC2C(O)c1ccnc2ccccc12 (stereo not given),"activity change, negative = inhibition",[24],-3.02% (inactive)
same,max response,[24]; [28],-1.23%
same,max response,[24]; [29],-3.67%
same,Potency,[25],inactive
same,Potency,[27],inactive
same,Potency,[3],inactive
same,Potency,[4],inactive
same,Potency,[5],inactive
same,Potency,[6],inactive
